Data published in PubChem BioAssay AID881 (National Center for Advancing Translational Sciences (NCATS), 2007).
The whole screen tested about 110,000 compounds, of which about 610 (0.55%) were called active. Not shown: some 3% with an inconclusive outcome. For the sample, actives were picked, then their nearest neighbours and some compounds at random. A number with no mark means an inactive call. Calls come from the whole dose curve; as a rule, active = well fitted inhibition curve with a large enough effect; inconclusive = small, poorly fitted or top-dose-only effect; inactive = no such curve, though single readings can be large or run the other way.

Biological target: Polyunsaturated fatty acid lipoxygenase ALOX15B (Homo sapiens) (UniProt O15296)
Experiment: qHTS Assay for Inhibitors of 15-hLO-2 (15-human lipoxygenase 2); note: nearly all actives have a fitted effect of over 60% in size
Conditions: purified 15hLO-2, xylenol orange hydroperoxide absorbance; series mostly up to 57.1 µM; activity change, negative = inhibition: at the top concentration
Summary of the method: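 Purified human 15hLO-2 (50 nM final) preincubated with compounds 15 min at room temperature in 25 mM Hepes pH 7.5, 0.01% Triton X-100, then 45 uM arachidonic acid added for 90 min; hydroperoxide detected via ferrous/xylenol orange, 573/405 nm absorbance ratio.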
% is set by controls: 0 for no effect and ±100 for the full control effect; potency is the fitted concentration of half-maximal effect.

Polyunsaturated fatty acid lipoxygenase ALOX15B (Homo sapiens), sequence (O15296 whole entry, looked up): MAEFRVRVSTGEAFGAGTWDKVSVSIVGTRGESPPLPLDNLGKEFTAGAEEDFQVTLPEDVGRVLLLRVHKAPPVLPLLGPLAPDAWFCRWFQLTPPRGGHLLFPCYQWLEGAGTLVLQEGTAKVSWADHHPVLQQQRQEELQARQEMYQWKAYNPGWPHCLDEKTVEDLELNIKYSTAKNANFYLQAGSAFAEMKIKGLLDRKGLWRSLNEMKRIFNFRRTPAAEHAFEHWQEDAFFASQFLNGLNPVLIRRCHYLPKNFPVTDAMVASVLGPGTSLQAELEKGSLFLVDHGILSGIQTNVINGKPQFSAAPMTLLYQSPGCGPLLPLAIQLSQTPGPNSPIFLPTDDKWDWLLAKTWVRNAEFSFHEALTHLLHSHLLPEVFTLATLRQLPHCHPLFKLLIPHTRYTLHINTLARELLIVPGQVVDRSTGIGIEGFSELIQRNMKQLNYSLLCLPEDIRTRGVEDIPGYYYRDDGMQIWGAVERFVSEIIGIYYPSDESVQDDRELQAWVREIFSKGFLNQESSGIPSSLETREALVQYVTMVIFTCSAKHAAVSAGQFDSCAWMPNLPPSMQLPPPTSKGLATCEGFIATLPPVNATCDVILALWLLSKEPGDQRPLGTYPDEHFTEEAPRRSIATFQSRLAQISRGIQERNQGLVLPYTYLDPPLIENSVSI

| Structure (SMILES) | activity change, negative = inhibition | Potency |
| --- | --- | --- |
| COc1ccc(Nc2nc(=O)[nH]nc2C)cc1 | -3.1% |  |
| COc1cccc(OC)c1C(=O)Nc1ccc(N2CCCCC2)cc1 | 3.88% |  |
| Oc1ccc(O)c2c(O)cccc12 |  | 12.6 µM (active) |
| O=[N+]([O-])c1cccc(-c2nnc3c4ccccc4c4ccccc4n23)c1 | -21.4% |  |
| COc1ccc(-c2cc3nc(C)c(CCC(=O)NC(C)CCc4ccco4)c(C)n3n2)c(OC)c1 (stereo not drawn) | 13.3% |  |
| COc1ccc(N(CC(=O)NC2CCCCC2)S(=O)(=O)c2c(C)[nH]c(=O)[nH]c2=O)cc1 | -0.497% |  |
| Cc1ccc(F)c(NC(=O)CCc2ccccc2)c1 | 2.82% |  |
| COc1ccc(C)cc1NC(=O)CCS(=O)(=O)c1cccc2nonc12 | -1.24% |  |
| COc1ccc(C(=O)NNC(=O)c2cnccn2)cc1[N+](=O)[O-] | -1.79% |  |
| CC(C)(CNC(=O)c1cc(=O)[nH]c2ccccc12)N1CCOCC1 | 4.69% |  |
| Cc1cc2cc(CNC(=O)c3cccs3)ccc2[nH]1 | -4.32% |  |
| CCOC(=O)Cn1c(-c2cccnc2Cl)nc2ccccc21 | 2.59% |  |
| O=c1cc(-c2ccc(O)c(O)c2)oc2cccc(O)c12 |  | 12.6 µM (active) |
| CCCc1cc(=O)[nH]c(SCC(=O)c2cc(C)n(CCC)c2C)n1 | -8.86% |  |
| O=c1[nH]c2ccccc2n2c(-c3ccccc3)nnc12 |  | 10 µM (active) |
| COc1cc(OC)c2c(-c3cccc(-c4cccc(N)c4)c3)cc(=O)oc2c1 | 3.54% [at 0.0915 µM] |  |
| COc1ccccc1N=C(C)C1=C(O)COC1=O | 1.25% |  |
| COc1ccc(Nc2nc(-c3ccccc3)cs2)cc1 | -0.853% |  |
| O=C1OCCN1C(=O)[C@H]1[C@H](c2ccc(Cl)cc2)C(c2cccc(Cl)c2)=NN1c1ccc(Br)cc1 | 4.34% [at 0.0915 µM] |  |
| CCN1C(=O)/C(=C\N2CCN(c3ccccc3)CC2)SC1=S | -25.9% |  |
| CCOC(=O)N1CCC(Nc2c(NCCCN3CCN(CC)CC3)c(=O)c2=O)CC1 | 2.51% |  |
| CCCNC(=O)NCc1ccc(N2CCCC2=O)cc1 | -2.71% |  |

| Structure (SMILES) | activity change, negative = inhibition | Potency |
| --- | --- | --- |
| Cc1ccc(/C=N/NC(=O)c2sccc2OCc2ccc(F)cc2)cc1 | 6.49% |  |
| CCn1c(-c2ccoc2C)n[nH]c1=S | 13% |  |
| O=c1[nH]c(-c2ccccc2)c(-c2ccccc2)[nH]1 | -8.38% |  |
| COc1ccc(CN2CCCCC2C)cc1OC (stereo not drawn) | -1.37% |  |
| NS(=O)(=O)c1ccc(CCNC(=O)Nc2ccc(Cl)cc2)cc1 | -0.0198% |  |
| Cc1ccc(-c2cccc([C@H]3[C@@H]4C=CC[C@@H](C)[C@@H]4C(=O)N3Cc3ccccc3)c2)cc1 | 17.8% [at 0.0915 µM] |  |
| CCCCNCc1ccc(SC)cc1 | 21.2% |  |
| CCCn1c(C(Cc2ccccc2)NC(=O)COC)nc2ccccc21 (stereo not drawn) | 0.671% |  |
| COC(=O)CSc1snnc1-c1ccc(Cl)c(Cl)c1 | 2.53% |  |
| Cc1cccc(-n2cnc(C(=O)Nc3cccnc3)c2)n1 | 3.31% |  |
| Cc1c(O)c(Br)c(C)c(O)c1Br (tested in a mixture with another compound) |  | 2 µM (active) |
| CCC(=O)Nc1ccc(C(=O)Nc2cccc(OC)c2)cc1 | 2.43% |  |
| COc1ccc(-c2c(C)cc3oc(=O)cc(-c4ccccc4)c3c2C)cc1F | -14% [at 0.0915 µM] |  |
| CCCCCCSc1nsc(N)n1 | -0.41% |  |
| Cc1ccc2nc(CC(=O)c3ccc4ccccc4c3)c(=O)[nH]c2c1 | -6.79% [at 11.4 µM] |  |
| Cn1c(SCC(=O)NC2CCCCC2)nnc1-c1cc2ccccc2o1 | 6.06% |  |
| COc1ccc(OC)c(Nc2nc(-c3ccc(O)c(O)c3)cs2)c1 |  | 12.6 µM (active) |
| C#CCN(N(C)c1ncc(C(F)(F)F)cc1Cl)S(=O)(=O)c1ccc2ccccc2c1 | -5.59% |  |
| CCc1ccc(C(=O)CSc2nnc(C)c(=O)[nH]2)cc1 | 2.83% |  |
| CCCCN1C(=O)/C(=C2/C=CC=CN2C)SC1=S | -27% |  |
| COc1cnc(SCc2ccc(Cl)c(Cl)c2)nc1Cl | 13.5% |  |
| CCN1CCN(C(=O)/C=C\C(=O)O)CC1 | 4% |  |

| Structure (SMILES) | activity change, negative = inhibition | Potency |
| --- | --- | --- |
| CCCCCCCCCCCCCCCCO | 14.3% [at 0.0915 µM] |  |
| COC(=O)CNC(=O)c1ccccc1F | 1.73% |  |
| CC1CCN(c2ccc(S(=O)(=O)Nc3cc(C(=O)O)cc(C(=O)O)c3)cc2[N+](=O)[O-])CC1 | 2.65% |  |
| C=CCNC(=S)NNc1ncnc2sc3c(c12)CC(C)(C)OC3 | -29% |  |
| COc1ccc(-c2nnc(SC(C)C#N)o2)cc1 (stereo not drawn) | 0.86% |  |
| CCCSc1nsc(N)n1 | -13% |  |
| Clc1ccc(-n2nnnc2CN2CCCCC2)cc1Cl | 0.993% [at 11.4 µM] |  |
| O=C(O)CCC(=O)O | 15.2% [at 0.0915 µM] |  |
| CCn1c(O)c2ccc(C(=O)N=NC(=O)c3cccnc3)cc2c1O | 1.39% |  |
| Cc1ccc(-c2cc(=O)c3ccc(Cl)cc3[nH]2)cc1 | -2.63% [at 0.0915 µM] |  |
| O=C(O)c1cc2ccccc2c(=O)s1 | 1.13% |  |
| Cc1ccnc(-n2sc3ccccc3c2=O)n1 |  | 7.94 µM (active) |
| O=S1(=O)CCN(Cc2ccccc2Cl)CC1 | -0.814% |  |
| O=C1CSC2=NCN(c3ccccc3)CN12 | 1.46% |  |
| COc1cc(C(=O)N2CCOCC2)cc(OC)c1OC | 5.48% [at 0.0915 µM] |  |
| OCCN(Cc1ccccc1)Cc1ccc(Cl)cc1 | -6.06% |  |
| CCN(CC)CCn1c(=S)[nH]c2ncccc2c1=O | 1.31% |  |
| COc1ccc(SCc2noc(C(=O)NCC3CCCO3)c2C(=O)O)cc1 (stereo not drawn) | -4.14% |  |
| C(=N/N1CCN(c2ccccc2)CC1)/c1cccs1 | -1.53% |  |
| Cc1ccc(CNC(=O)CCNC(=O)Cn2ccc3ccccc3c2=O)cc1 | 10.9% |  |
| O=S(=O)(c1ccc(Br)cc1)c1nc(-c2ccccc2)oc1NCc1cccnc1 | 24.4% |  |
| COc1ccc(Nc2ncnc3ccc(OC)cc23)cc1 | 12% [at 0.0915 µM] |  |

| Structure (SMILES) | activity change, negative = inhibition | Potency |
| --- | --- | --- |
| S=C(NCc1ccc(Cl)cc1)NC12CC3CC(CC(C3)C1)C2 |  | 15.8 µM (active) |
| CCOC(=O)C1C/C(=C\C(C)=O)c2cccc(C(F)(F)F)c2O1 (stereo not drawn) | 4.83% [at 0.0915 µM] |  |
| CCCNC(=S)NC1CC2CCCC(C1)N2CC(C)C (stereo not drawn) | 4.08% |  |
| Cc1ccc(S(=O)(=O)N2CCC(=O)N([C@H](COCc3ccccc3)Cc3ccccc3)CC2)cc1 | 6.39% [at 0.0915 µM] |  |
| CCCC1NC(=O)NC(C)=C1C(=O)OCC (stereo not drawn) | -5.77% |  |
| O=C(Nc1ccccc1)c1ccccc1NC(=O)C(F)(F)F | 0.576% |  |
| CC(C)CCSc1ncnc2c1oc1nc3c(cc12)COC(C)(C)C3 | 13.4% |  |
| O=C(Nc1nnc(C2CC2)s1)c1ccccn1 | 28.8% |  |
| CCOC(=O)C1=C(C)c2ccccc2OC1C(=O)OCC (stereo not drawn) | -11.3% [at 0.0915 µM] |  |
| C#C[C@]1(O)CC[C@H]2[C@@H]3CCC4=CC(=O)CC[C@@H]4[C@H]3CC[C@@]21CC | -11.5% [at 0.0915 µM] |  |
| C=CCNC(=S)N/N=C/c1ccc(OCc2ccccc2)cc1 | -12.6% |  |
| Cc1ccc(-c2csc(NC(=O)Cc3cccs3)n2)cc1C | -5.8% |  |
| CC(C)CCNC(=O)CC1C(=O)N(Cc2ccccc2)C(C)c2nc3ccccc3n21 (stereo not drawn) | 12.6% |  |
| COC(=O)CSc1nnc(-c2cccnc2)o1 | 3.28% |  |
| COCc1cc(=O)[nH]c2cc(NC(=O)C(F)(F)F)c(C)cc12 | -0.389% |  |
| O=c1c2ccccc2nc2n1C(CSCc1ccccc1)CS2 (stereo not drawn) | -0.0852% |  |
| O=C1CCC[C@@H]2CC(N3CCCCC3)C[C@@H]3CCN1[C@H]23 (stereo partly drawn) | -0.97% [at 0.0915 µM] |  |
| COc1cccc2c1OCC(C(=O)NCc1ccc(Cl)cc1Cl)=C2 | 10.8% |  |
| COc1cc(OC)c2c(c1)OC(=O)CC2c1cc(OC)c(OC)c(OC)c1 (stereo not drawn) | -2.71% [at 0.0915 µM] |  |
| Cc1nnc(NC(=O)CSc2nc(C3CCCCC3)nc3ccccc23)s1 | 4.22% |  |
| CCOC(=O)C1=C(C)Nc2sc(C(=O)c3ccc(Br)cc3)c(N)c2C1c1ccc(C(=O)OC)cc1 (stereo not drawn) | -18.9% |  |
| COc1cc(OC)cc(C(=O)NC(=S)N2CCN(c3ccc(C(F)(F)F)cc3[N+](=O)[O-])CC2)c1 | -13% |  |
